KCNQ2 inh: KCNQ2 (rat) channel inhibition. O88943. CHO-K1 KCNQ2, FluxOR thallium flux, 20 min; active compounds read low. B-score at 10 µM. 310,000 tested, 1.1% active;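 active = fluorescence ratio B-score at most minus 3 library SDs, with starting brightness B-score within 2 library SDs, cut at about -5.5 in these data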
Target sequence (O88943 whole entry, looked up): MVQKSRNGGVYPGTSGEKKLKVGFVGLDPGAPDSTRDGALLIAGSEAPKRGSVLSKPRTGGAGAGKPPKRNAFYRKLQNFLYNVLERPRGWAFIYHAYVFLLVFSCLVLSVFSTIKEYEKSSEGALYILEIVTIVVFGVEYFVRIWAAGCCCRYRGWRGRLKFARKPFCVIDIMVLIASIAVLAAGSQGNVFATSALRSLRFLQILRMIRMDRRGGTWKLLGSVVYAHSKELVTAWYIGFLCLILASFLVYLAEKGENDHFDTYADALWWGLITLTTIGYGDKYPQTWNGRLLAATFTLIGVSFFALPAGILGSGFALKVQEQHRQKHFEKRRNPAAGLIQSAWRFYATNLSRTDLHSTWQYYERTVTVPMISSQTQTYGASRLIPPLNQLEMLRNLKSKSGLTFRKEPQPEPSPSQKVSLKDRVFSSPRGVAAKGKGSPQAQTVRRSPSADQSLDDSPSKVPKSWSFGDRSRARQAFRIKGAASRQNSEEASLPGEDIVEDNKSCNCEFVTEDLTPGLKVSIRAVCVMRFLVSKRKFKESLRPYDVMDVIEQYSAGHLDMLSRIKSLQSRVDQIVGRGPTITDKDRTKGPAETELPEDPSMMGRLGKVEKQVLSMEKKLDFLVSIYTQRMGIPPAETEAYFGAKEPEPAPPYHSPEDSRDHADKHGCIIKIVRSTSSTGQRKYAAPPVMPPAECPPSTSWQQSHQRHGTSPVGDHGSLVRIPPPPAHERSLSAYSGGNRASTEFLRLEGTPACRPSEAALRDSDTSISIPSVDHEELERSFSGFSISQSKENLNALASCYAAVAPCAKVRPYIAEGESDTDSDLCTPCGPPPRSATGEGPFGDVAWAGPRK
KCNQ2 enhance: potentiators of rat KCNQ2 potassium channel. O88943. CHO-K1 KCNQ2, FluxOR thallium flux fluorescence; active compounds read high. B-score at 10 µM. 310,000 tested, 0.54% active;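 active = fluorescence ratio B-score at least 3 SD of library B-scores, with initial fluorescence B-score within 3 of them, cut at about 5.3 in these data; same plate scores as AID 2156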;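 also: B-score of peak minus minimum over baseline fluorescence ratio after K+ and Tl+ stimulus; positive B-score means potentiation of KCNQ2 with more thallium influx and brighter signal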
Large screens that a line does not name were inactive. Hits are enriched below; roughly 1.6% of the tested compounds scored in any of these assays.

O=S(=O)(c1cccc(C(F)(F)F)c1)N1CCC(c2cc(-c3cccc4ccccc34)n[nH]2)CC1	KCNQ2 inh -6.1
CCCn1c(=O)c(C(=O)NCc2ccncc2)c(O)c2ccccc21	none
Clc1ccc(C2=C3CCCCn4c(-c5ccccc5)c[n+](c43)C2)cc1	KCNQ2 inh -6.4
CC1=C(C(=O)NCc2ccccn2)C2(CCC(C)CC2)OC1=O (stereo not drawn)	none
CCOc1ccc(OCC)c(NC(=O)CN2CCN(c3cc(C)ccc3C)CC2)c1	KCNQ2 inh -5.6
CCCCn1c(CNC(=O)C23CC4CC(CC(C4)C2)C3)nnc1SC(C)CC (stereo not drawn)	none (no result: KCNQ2 enhance)
Cc1cc(C(F)(F)F)nn1Cc1n[nH]c(=S)n1-c1ccc(F)cc1	none
CCC(C)c1ccc(NC(=O)NCCN2CCCCC2)cc1 (stereo not drawn)	none
C/C(=N\Nc1nc2ccc(Cl)cc2o1)c1ccccc1	none (no result: KCNQ2 enhance)
COC(=O)c1c(NC(=O)COC(=O)CC(NC(C)=O)c2ccccc2)sc(C)c1C (stereo not drawn)	none (no result: KCNQ2 enhance)
COc1ccccc1C(=O)NC(CCSC)C(=O)N1CCC(Cc2ccccc2)CC1 (stereo not drawn)	KCNQ2 inh -7.2
CCOc1ccccc1Nc1cc(C)c2cccc(C)c2n1	KCNQ2 inh -5.8
CC(C)Cn1c(N2CCN(CC(=O)Nc3ccc(Cl)cc3)CC2)nc2ccccc21	none
Clc1ccc(OCc2cn3ccccc3n2)c2ncccc12	KCNQ2 inh -6.56
CCOP(=O)(OCC)c1nc(-c2cccc3ccccc23)oc1N1CCCCC1	KCNQ2 inh -6.08
Cc1cccc(NC(=O)CC(=O)Nc2cccc(C)c2)c1	none (no result: KCNQ2 enhance)
CSCCC(NC(=O)COc1ccccc1)C(=O)O (stereo not drawn)	none
COc1cc(NS(=O)(=O)c2ccc(NC(=S)NC(=O)CC(C)C)cc2)nc(OC)n1	none
COc1ccc(CC(=S)NCCc2ccccc2)cc1	KCNQ2 inh -6.02
Cn1c(=O)n(CC(N)=O)c(=O)c2c1nc(Br)n2Cc1ccccc1	none
CC(C)(C)CC(=O)N[C@@H](Cc1ccccc1)c1nc2ccccc2[nH]1	KCNQ2 inh -7.2
COc1ccc(Cl)cc1NC(=O)CN1C(=O)NC2(CCCC2)C1=O	none
Cc1cccc(C)c1NC(=O)CNC(=O)c1ccc(NS(=O)(=O)c2ccc3[nH]c(=O)[nH]c3c2)cc1	none
COc1ccccc1N1CCN(C(=O)CSc2ncnc3scc(-c4ccccc4)c23)CC1	none (no result: KCNQ2 enhance)
Cc1cc(-c2ccccc2)nc2cc(C(=O)N(Cc3ccccc3)Cc3ccccc3)nn12	KCNQ2 inh -7.2
O=C(CSS(=O)(=O)O)N1CCN(C(=O)c2ccoc2)CC1	none
COc1ccc(C(=O)/C=C/c2cn(CC(O)CN3CCN(C)CC3)c3ccccc23)cc1OC (stereo not drawn)	none (no result: KCNQ2 enhance)
Cc1cccc(NC(=O)Cn2nnc3sc4c(c3c2=O)CC(C)(C)OC4)c1	none (no result: KCNQ2 enhance)
O=C(c1ccccc1)N1CCN(c2ccc(N3CCOCC3)nn2)CC1	none
Cc1ccc(OCCNC(=O)c2ccc3ccccc3n2)cc1	none (no result: KCNQ2 enhance)
O=C(c1cnc(N2CCN(c3ccccn3)CC2)c2ccccc12)N1CCN(c2cccc(Cl)c2)CC1	KCNQ2 inh -7.93
C=CCOC(=O)/C(=C\c1ccccc1)NC(=O)c1ccc(C)cc1	none (no result: KCNQ2 enhance)
COC(=O)/C(=C\c1cc(OC)c(OC)c(OC)c1)c1nc2ccccc2[nH]1	none (no result: KCNQ2 enhance)
Cn1nc(C(=O)NCc2ccccc2)c2c1-c1ccccc1S(=O)(=O)C2	none (no result: KCNQ2 enhance)
O=C(N1CCN(Cc2ccccc2)CC1)C12CC3CC(CC(C3)C1)C2	KCNQ2 inh -5.6
CC1CCN(c2c([N+](=O)[O-])nn(-c3ccc4c(c3)OCCO4)[n+]2[O-])CC1	KCNQ2 inh -5.6
CC(C)[C@H](NC(=O)OC(C)(C)C)c1nnc(S(=O)(=O)Cc2c(F)cccc2Cl)o1	none
CCN1CCN(CCNC(=O)c2ccc(/C=C3/Sc4ccccc4N(Cc4cccc(Cl)c4)C3=O)cc2)CC1	none (no result: KCNQ2 enhance)
CN(C)c1nc(C#N)nc(N(C)C)n1	none
c1csc(C(c2nnnn2C2CCCCC2)N2CCCC3(CCCCC3)C2)c1 (stereo not drawn)	none (no result: KCNQ2 enhance)
Cc1cc(C)n(-c2nc3ccccc3nc2N2CCN(S(=O)(=O)c3ccc4ccccc4c3)CC2)n1	KCNQ2 inh -5.89
Cc1cc(C)cc(OCC(O)CN2CCC(CN3C(=O)c4cccc5cccc(c45)C3=O)CC2)c1 (stereo not drawn)	none (no result: KCNQ2 enhance)
CCc1nnc(NC(=O)CCC(=O)NC2CCCCCCC2)s1	none
CC(C(=O)Nc1cccc(S(=O)(=O)N2CCOCC2)c1)N1CCN(C)CC1 (stereo not drawn)	none (no result: KCNQ2 enhance)
NC(=O)CC(NC(=O)Cc1cccc2ccccc12)c1ccc(NCCc2ccccc2F)c([N+](=O)[O-])c1 (stereo not drawn)	none
Cc1ccc(NC(=O)CCn2c(=O)[nH]c3ccsc3c2=O)cc1F	none
O=C(NCC1CCCO1)c1cc2c([nH]c3ccccc32)c(-c2cccc(Br)c2)n1 (stereo not drawn)	KCNQ2 inh -6.43

Screens: PubChem, Johns Hopkins Ion Channel Center
